In PubChem BioAssay (NCI):
The panel holds about 83,000 compounds, 20% with a hit somewhere; the sample as a whole holds those more often.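 Method: cells in 96-well plates; compound added at one concentration; 48 h incubation; percent growth measured; values under 10 scored active.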 Active and inactive are the calls of the source.

Columns and labels:
Test in all cases: NCI-60 one-dose screen, 48 h (100 = growth as untreated, 0 = no growth, -100 = all killed)
Settings in all cases: 10 µM unless noted
SK-MEL-2 melanoma = tested on: SK-MEL-2 melanoma
EKVX NSCLC = tested on: EKVX NSCLC
SN12C renal = tested on: SN12C renal
UO-31 renal = tested on: UO-31 renal
TK-10 renal = tested on: TK-10 renal
ACHN renal = tested on: ACHN renal
CAKI-1 renal = tested on: CAKI-1 renal
A498 renal = tested on: A498 renal
CCRF-CEM leukemia = tested on: CCRF-CEM leukemia
MOLT-4 leukemia = tested on: MOLT-4 leukemia

| Compound | growth (SK-MEL-2 melanoma) | growth (EKVX NSCLC) | growth (SN12C renal) | growth (UO-31 renal) | growth (TK-10 renal) | growth (ACHN renal) | growth (CAKI-1 renal) | growth (A498 renal) | growth (CCRF-CEM leukemia) | growth (MOLT-4 leukemia) |
| --- | --- | --- | --- | --- | --- | --- | --- | --- | --- | --- |
| Cc1cc(C(N)=O)cc(C)c1C(=O)OCCCl | 119% (inactive) | 89.1% (inactive) | 98.3% (inactive) | 86.2% (inactive) | 106% (inactive) | 108% (inactive) | 97.6% (inactive) | 98.8% (inactive) | 112% (inactive) | 95.8% (inactive) |
| Cc1ccc2c(c1)sc(-c1ccc(N(C)C)cc1)[n+]2C | 0.0539% (active) | 6.29% (active) | 3.59% (active) | 65.1% (inactive) | 14.8% (inactive) | 63.6% (inactive) | 72.3% (inactive) | -6.25% (active) | 10.7% (inactive) | -42.4% (active) |
| O=C(CCl)N(c1ccccc1)c1ccccc1 | 97.7% (inactive) | 111% (inactive) | 99.6% (inactive) | 86.7% (inactive) | 105% (inactive) | 109% (inactive) | 105% (inactive) | 105% (inactive) | 92.7% (inactive) | 102% (inactive) |
| CN=C(N)N/N=C(\C)c1ccc2c(c1)Cc1ccccc1-2 | -51.8% (active) | 1.95% (active) | -40.5% (active) | -87.9% (active) | -75% (active) | -92.1% (active) | -53.9% (active) | -8.05% (active) | -35.2% (active) | -63% (active) |
| O/N=C1\c2ccccc2-c2ccc(F)cc21 | 97.5% (inactive) | 90.4% (inactive) | 94.4% (inactive) | 47.7% (inactive) | 84.8% (inactive) | 87.1% (inactive) | 94.1% (inactive) | 132% (inactive) | 86.5% (inactive) | 71.6% (inactive) |
| CCCCCC/C=C1\CCC(CN2CCCC2)C1=O (stereo not drawn) | 114% (inactive) | 113% (inactive) | 103% (inactive) | 90.4% (inactive) | 124% (inactive) | 114% (inactive) | 102% (inactive) | 94.1% (inactive) | 33.1% (inactive) | 60.2% (inactive) |
| Nc1nc(N)c2cc(Sc3cccc(C(F)(F)F)c3)ccc2n1 | 68.5% (inactive) | 23.7% (inactive) | 26.5% (inactive) | 21.3% (inactive) | 43.5% (inactive) | 26.6% (inactive) | 9.5% (active) | 54% (inactive) | 33.2% (inactive) | 14.3% (inactive) |
| Nc1ccc(-c2ccc(N)c(S(=O)(=O)O)c2)cc1S(=O)(=O)O | 127% (inactive) | 119% (inactive) | 102% (inactive) | 94.5% (inactive) | 122% (inactive) | 105% (inactive) | 123% (inactive) | 141% (inactive) | 127% (inactive) | 131% (inactive) |
| O=C(c1ccc(O)c(Br)c1)c1ccc(O)c(Br)c1 | 105% (inactive) | 112% (inactive) | 94.4% (inactive) | 98.5% (inactive) | 99.4% (inactive) | 102% (inactive) | 119% (inactive) | 93.9% (inactive) | 109% (inactive) | – |
| S=c1[nH]c2cc(Cl)ccc2s1 | 100% (inactive) | 102% (inactive) | 96.6% (inactive) | 66% (inactive) | 97.6% (inactive) | 95.2% (inactive) | 92.3% (inactive) | 132% (inactive) | -43.5% (active) | 108% (inactive) |
| NNc1ccc(Cl)cc1Cl | 92.4% (inactive) | 81.1% (inactive) | 78.3% (inactive) | 29.2% (inactive) | 94.3% (inactive) | 54.7% (inactive) | 58.8% (inactive) | 97.2% (inactive) | 27.7% (inactive) | 52.7% (inactive) |
| Nc1cccc2cccc([N+](=O)[O-])c12 | 98.3% (inactive) | 120% (inactive) | 107% (inactive) | 74.7% (inactive) | 109% (inactive) | 116% (inactive) | 107% (inactive) | 104% (inactive) | 102% (inactive) | – |
| CC1(C)N=c2cc3c(cc2N1c1ccc(Cl)cc1)=Nc1ccccc1N3c1ccc(Cl)cc1 | -1.35% (active) | 52.9% (inactive) | 75.7% (inactive) | -37.1% (active) | 65.2% (inactive) | 40.2% (inactive) | 44.2% (inactive) | 26.7% (inactive) | -25.3% (active) | -32.2% (active) |
| CCOC(=O)c1cc(CC)sc1NC(=O)CC(C)=O | 61.5% (inactive) | 51% (inactive) | 53% (inactive) | 40.8% (inactive) | 70.9% (inactive) | 39.9% (inactive) | 53.1% (inactive) | 98.7% (inactive) | 35.5% (inactive) | 14.4% (inactive) |
| CN(C)CCSC1=Nc2ccc(Cl)cc2C(c2ccccc2Cl)N(C)C1 (stereo not drawn) | 81.8% (inactive) | 81% (inactive) | 63.8% (inactive) | 24.5% (inactive) | 64.9% (inactive) | 74.2% (inactive) | 20.5% (inactive) | 127% (inactive) | 85.2% (inactive) | 79.2% (inactive) |
| O=C(c1ccccc1)C(Br)[N+](=O)[O-] (stereo not drawn) | 97.5% (inactive) | 96.5% (inactive) | 103% (inactive) | 80.8% (inactive) | 106% (inactive) | 86.8% (inactive) | 93% (inactive) | 101% (inactive) | 24.8% (inactive) | 20.6% (inactive) |
| N#CC(I)CS(=O)(=O)c1ccccc1 (stereo not drawn) | 91.6% (inactive) | 103% (inactive) | 93.4% (inactive) | 77.2% (inactive) | 89.7% (inactive) | 36.7% (inactive) | 55.4% (inactive) | 121% (inactive) | 3.27% (active) | 88.9% (inactive) |
| CCN(CC)CC(O)c1cc(-c2ccc(Cl)cc2)nc2cc(Cl)ccc12 (stereo not drawn) | 22.7% (inactive) | 60.5% (inactive) | 29.6% (inactive) | 35.2% (inactive) | 20.6% (inactive) | 7.25% (active) | -16.5% (active) | 64.6% (inactive) | 3.88% (active) | -18.3% (active) |
| N=C(N)Sc1cccc[n+]1[O-] | 59% (inactive) | 47.7% (inactive) | 101% (inactive) | 36.1% (inactive) | 86.2% (inactive) | 48.6% (inactive) | 79.5% (inactive) | 81.7% (inactive) | -8.85% (active) | 12.7% (inactive) |
| CC1C(c2ccccc2)OCCN1C(=S)Nc1ccc(S(=O)(=O)N2CCCCC2)cc1 (stereo not drawn) | 104% (inactive) | 92.1% (inactive) | 96.1% (inactive) | 94.5% (inactive) | 116% (inactive) | 96.4% (inactive) | 36.4% (inactive) | 99.3% (inactive) | 81% (inactive) | 99.5% (inactive) |
| O=C1C=CC(=O)N1c1ccc(O)cc1 | 107% (inactive) | 109% (inactive) | 104% (inactive) | 98.5% (inactive) | 103% (inactive) | 94.3% (inactive) | 107% (inactive) | 104% (inactive) | 81% (inactive) | 104% (inactive) |
| O=C1C(=O)c2cccnc2-c2ncccc21 | -11.1% (active) | -49.7% (active) | -14.3% (active) | -71.3% (active) | -24% (active) | -69.4% (active) | -29.4% (active) | -39.4% (active) | -32.6% (active) | -45.1% (active) |
| CN1CSC(=S)N(Cc2ccccc2)C1 | 73.3% (inactive) | 118% (inactive) | 99.9% (inactive) | 69.5% (inactive) | 28.6% (inactive) | 102% (inactive) | 80% (inactive) | 145% (inactive) | 59.3% (inactive) | 64.5% (inactive) |
| CC1(C)OC2C(COC(c3ccccc3)(c3ccccc3)c3ccccc3)OC(c3c[nH]c4c(N)ncnc34)C2O1 (stereo not drawn) | 69.8% (inactive) | 55.3% (inactive) | 50.1% (inactive) | 58.3% (inactive) | 84.2% (inactive) | 52.2% (inactive) | 56.6% (inactive) | 74.7% (inactive) | 36.3% (inactive) | -7.93% (active) |
| CCOc1ccc(C(C[N+](=O)[O-])Sc2ccccc2N)cc1 (stereo not drawn) | 98.7% (inactive) | 66.9% (inactive) | 65% (inactive) | -62.9% (active) | 106% (inactive) | 55.4% (inactive) | 64.6% (inactive) | 109% (inactive) | 30.3% (inactive) | 4.52% (active) |
| O=C1C=Cc2ccccc2/C1=C/c1nc(-c2ccccc2)oc1O | 99.1% (inactive) | 78.7% (inactive) | 94.8% (inactive) | 65.5% (inactive) | 136% (inactive) | 81.9% (inactive) | 86.8% (inactive) | 113% (inactive) | 110% (inactive) | 96.5% (inactive) |
| Cc1ccccc1NC(=O)Cc1csc2[n+]1C(=O)/C(=C/c1ccc([N+](=O)[O-])cc1)S2 | 108% (inactive) | 92.8% (inactive) | 99.6% (inactive) | 71.8% (inactive) | 117% (inactive) | 90.4% (inactive) | 93.4% (inactive) | 75% (inactive) | 99.1% (inactive) | 88.2% (inactive) |
